SNCA expr inh: SNCA gene expression inhibition; Potency, µM (series often up to 57.2 µM), for inactives: top-dose activity change, negative = inhibition, most hits filed as inhibitors; actives 0.17% (n = 140,000); HEK-293 SNCA-luciferase knock-in, luminescence, 24 h;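 further: potency means the concentration at half of the fitted maximal effect; plate controls were DMSO cells for no effect and cell-free wells for full effect; nearly all actives have a fitted effect of over 45% in size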
IP6K1 inh: IP6K1 kinase inhibition | Q92551 | IP6K1 kinase, ADP-Glo luminescence, 2 h; hits give low values | activity change, % (series mostly up to about 58 µM) | actives 0.81% (n = 140,000); in the data active means activity change below about -25%; further: on the % scale 0 is the no-effect control and ±100 the full control effect
Target sequence (Q92551 whole entry, looked up): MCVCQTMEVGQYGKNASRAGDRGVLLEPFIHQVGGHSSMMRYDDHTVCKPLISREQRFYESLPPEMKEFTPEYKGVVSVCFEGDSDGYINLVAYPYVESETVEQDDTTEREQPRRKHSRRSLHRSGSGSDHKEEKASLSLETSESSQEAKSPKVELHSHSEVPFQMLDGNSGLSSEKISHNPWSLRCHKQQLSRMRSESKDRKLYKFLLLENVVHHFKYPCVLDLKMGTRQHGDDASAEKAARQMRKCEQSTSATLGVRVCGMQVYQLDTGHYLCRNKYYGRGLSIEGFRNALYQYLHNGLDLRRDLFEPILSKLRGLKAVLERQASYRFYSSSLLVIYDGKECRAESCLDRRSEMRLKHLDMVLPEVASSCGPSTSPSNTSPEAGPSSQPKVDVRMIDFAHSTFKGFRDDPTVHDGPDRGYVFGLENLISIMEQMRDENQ
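ADP-Glo luminescence measures ADP made by human IP6K1 during a 2 h RT reaction with ATP/IP6 (mix at 1.3 mM/130 uM); top library doses 57.5 and 19.1 uM final.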
HEK293 viab: reduces viability of HEK-293 SNCA reporter cells; HEK-293-SNCA-luc viability, GF-AFC fluorescence, 24 h; AID 1671193; Potency, µM (series often up to 57.1 µM), without a hit: at the highest dose activity change, negative = cytotoxicity, usual class: cytotoxic; actives 0.12% (n = 150,000);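 further: potency means the concentration at half of the fitted maximal effect; 0% = DMSO-treated cells and -100% = medium-only wells without cells; nearly all actives have a fitted effect of over 30% in size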
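HEK-293-SNCA-luc cells (1500/well) plated 24 h, then exposed 24 h to a dilution series; GF-AFC added 30 min at 37C, fluorescence 405/540 nm; normalised to medium-only and DMSO wells, Hill fit.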
KDM5B inhibitor: inhibitors of human KDM5B histone demethylase | Q9UGL1 | KDM5B demethylase, FDH-coupled NADH fluorescence (FDH is formaldehyde dehydrogenase) | Potency, µM (titrated, usually from 57.7 µM), usual class: inhibitors | actives 2.6% (n = 220,000) | AID 1347165; further: potency means the concentration at half of the fitted maximal effect; 0% is about no effect; nearly all actives have a fitted effect of over 70% in size
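Compound dilutions met 200 nM (final) KDM5BΔAP for 10 min at room temperature before substrate addition. The substrate mix held 12.5 µM H3K4me3 with cofactors 25 µM α-ketoglutarate and 50 µM Fe²⁺. NADH signal gain over 30 min defined activity.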
* = called active by the depositor; [ ] = remark or other dose. A selection: hits, their analogues and other compounds. The true share with any hit is near 2.8%. Unless noted, the call rests on the fitted dose curve; in most records, active means well fitted curve in the direction sought with a large enough effect; inconclusive means small, poorly fitted or top-dose-only effect, or another doubt; inactive means no such curve, though single readings can be large; an effect the other way counts as inactive or inconclusive.

Cc1cc2oc(=O)cc(CN(C)Cc3nc4ccccc4c(=O)[nH]3)c2cc1C was read as KDM5B inhibitor inactive.
For COCCN1Cc2ccc(Nc3ccc(OC)cc3)nc2C(C)(C(=O)NC(C)C)C1 (configuration not stated) the results were SNCA expr inh 6%[87.6 µM], IP6K1 inh 1, HEK293 viab -14%[87.6 µM] and KDM5B inhibitor inactive.
`O=C(NC1CCCC1)c1ccc(-c2ccc(N3CCSCC3)nc2)cc1` gave SNCA expr inh 32%, IP6K1 inh -1, HEK293 viab -6% and KDM5B inhibitor 28µM*.
For CC(C)c1ccc2oc(-c3ccc(Cl)c(NC(=O)c4cccnc4)c3)nc2c1 the results were KDM5B inhibitor inactive.
For COc1ncc(-c2cccc(COc3ccc4c(cnn4CC[S+](C)(=O)[O-])c3)c2)cn1 the results were SNCA expr inh 38%[87.6 µM], IP6K1 inh 9, HEK293 viab -10%[87.6 µM] and KDM5B inhibitor 35µM*.
`c1cc2c(cc1OC1CNC1)OCO2` gave SNCA expr inh 2%[87.6 µM], IP6K1 inh -12, HEK293 viab 0%[87.6 µM] and KDM5B inhibitor inactive.
Screening CCS(=O)(=O)c1oc(-c2ccc(F)cc2)nc1S(=O)(=O)c1ccc(Br)cc1 returned SNCA expr inh inconclusive, IP6K1 inh -9, HEK293 viab 16µM* and KDM5B inhibitor inconclusive.
CCOc1nccn2c(-c3ccc(CN4CCNC(=O)C4)cc3)cnc12 was read as SNCA expr inh 21%[87.6 µM], IP6K1 inh -12, HEK293 viab -3%[87.6 µM] and KDM5B inhibitor 35µM*.
COc1ccc(-c2nc(C)nc3c2CCN(CC2CCCCC2)CC3)cc1 was read as SNCA expr inh -5%, IP6K1 inh -3, HEK293 viab -14% and KDM5B inhibitor 28µM*.
`CN(Cc1ccc(Cl)c(Cl)c1)C(=O)c1cc2ccccc2oc1=O` gave KDM5B inhibitor inactive.
`CCc1noc(-c2cccn3c(CNC(=O)C(C)Oc4ccccc4)nnc23)n1` (configuration not stated) gave SNCA expr inh 6%, IP6K1 inh -3, HEK293 viab 2% and KDM5B inhibitor inconclusive.
COc1ccc(CNC(=O)C2CCN(C(=O)C3CN(c4ccc(OC)cc4)C(=O)N3)C2)cc1 (configuration not stated) was read as SNCA expr inh -6%, IP6K1 inh -8, HEK293 viab 3% and KDM5B inhibitor inactive.
`O=C1NCc2ccccc2CC12CCN(Cc1ccc(Cl)cc1)CC2` gave SNCA expr inh -19%, IP6K1 inh -2, HEK293 viab -3% and KDM5B inhibitor inactive.
O=C1NC2(CCN(C(=O)OCc3ccccc3)C2)N=C1c1ccccn1 (configuration not stated) was read as SNCA expr inh -3%, IP6K1 inh 3, HEK293 viab 7% and KDM5B inhibitor 25µM*.
O=C(c1cc2n(n1)CC(c1ccc3c(c1)OCO3)OC2)N1CCCC1 (configuration not stated) was read as SNCA expr inh 158%, IP6K1 inh -15, HEK293 viab inconclusive and KDM5B inhibitor 28µM*.
`CC(=O)N1CCCC2(C1)Nc1cccnc1NC2=NCc1ccccc1` (configuration not stated) gave SNCA expr inh 4%, IP6K1 inh 1, HEK293 viab -4% and KDM5B inhibitor inconclusive.
O=C(NCC1(COc2cnccn2)C[C@@H](O)[C@@H](O)C1)c1nc2ccccc2[nH]1 (some centres not stated) was read as SNCA expr inh 28%, IP6K1 inh 8, HEK293 viab 3% and KDM5B inhibitor 28µM*.
For NC(=O)c1cccc(-c2cc(-c3cccnc3)c3cncn3c2)c1 the results were SNCA expr inh 0%[87.6 µM], IP6K1 inh 294, HEK293 viab -10%[87.6 µM] and KDM5B inhibitor inconclusive.
For COCCNC(=O)C[C@@H]1c2nc(-c3ccccc3)sc2C[C@@H]2[C@](C)(CO)[C@H](O)CC[C@]21C the results were SNCA expr inh 1%, IP6K1 inh -13, HEK293 viab 4% and KDM5B inhibitor 28µM*.
COc1ccc(CCNC(=O)c2ccc(Cn3ccn4nc5c(c4c3=O)CCCC5)cc2)cc1OC was read as SNCA expr inh -8%, IP6K1 inh 3, HEK293 viab -9% and KDM5B inhibitor 28µM*.
COc1ccc(C(=O)N2CCCC3(C2)Nc2cccnc2NC3=NC2CCCC2)cn1 (configuration not stated) was read as SNCA expr inh -20%, IP6K1 inh 1, HEK293 viab -18% and KDM5B inhibitor inconclusive.
`O=C(Nc1ccc2c(N3CCCC3)ncnc2c1)c1ccc(Br)cc1` gave SNCA expr inh inconclusive, IP6K1 inh 9, HEK293 viab inconclusive and KDM5B inhibitor inconclusive.
For O=C(NCCN[S+](=O)([O-])c1ccccc1)c1cccc(-c2ccsc2)c1 the results were SNCA expr inh 26%, IP6K1 inh 0 and HEK293 viab 9%.
Screening COCCn1cnc2ccc(OCC3CC3)nc2c1=O returned SNCA expr inh inconclusive, IP6K1 inh 7, HEK293 viab 6%[87.6 µM] and KDM5B inhibitor inactive.
For CCOc1ccccc1C(=O)NC(C)C(=O)N1CCN(c2ccccn2)CC1 (configuration not stated) the results were SNCA expr inh inconclusive, IP6K1 inh 1, HEK293 viab 8% and KDM5B inhibitor 22µM*.
`CC(C)NC(=O)NCc1nnc2n1C(C(=O)NCc1cccnc1)CC2` (configuration not stated) gave SNCA expr inh -5%, IP6K1 inh 14, HEK293 viab 9% and KDM5B inhibitor inactive.
CNC(=O)c1cc(-c2ccccc2F)cc2c1OCCN2Cc1cccnc1 was read as SNCA expr inh -6%[87.6 µM], IP6K1 inh -6, HEK293 viab inconclusive and KDM5B inhibitor 40µM*.
CC(C)C[C@H](CO)NC(=O)C[C@@H]1c2nc(-c3cccnc3)sc2C[C@@H]2[C@](C)(CO)[C@H](O)CC[C@]21C was read as SNCA expr inh 6%, IP6K1 inh -12, HEK293 viab -5% and KDM5B inhibitor 32µM*.
`Cc1ccc(OCC(=O)Nc2ccc3nc(SCC(N)=O)sc3c2)cc1` gave SNCA expr inh 28%, IP6K1 inh 8, HEK293 viab 0% and KDM5B inhibitor inactive.
For COc1cccc(-c2ccc3c(N)c(C(=O)Nc4cc(F)ccc4F)sc3n2)c1 the results were SNCA expr inh 106%, IP6K1 inh 18, HEK293 viab inconclusive and KDM5B inhibitor inactive.
CN(C)C[C@@H]1CN(c2ncccn2)C[C@H]1NC(=O)c1cc2ccccc2[nH]1 was read as SNCA expr inh 16%, IP6K1 inh 19, HEK293 viab 4% and KDM5B inhibitor 28µM*.
Screening N#Cc1cccc(-c2cn3c(n2)N(C(=O)CC2CCCC2)CCC3)c1 returned SNCA expr inh 59%, IP6K1 inh 15, HEK293 viab 6% and KDM5B inhibitor 20µM*.
`CNCCN1C(=O)CC[C@H]2CN(C(=O)COc3cccnc3)CC[C@H]21` gave SNCA expr inh 5%, IP6K1 inh -1, HEK293 viab -3% and KDM5B inhibitor inactive.

Screening data: PubChem, National Center for Advancing Translational Sciences (NCATS)
